Measured values from PubChem BioAssay AID2320 (National Center for Advancing Translational Sciences (NCATS), 2010).
Results filed as inconclusive are left out. Calls of active or inactive are those of the source. Calls come from the whole dose curve.

test: A qHTS for Small Molecule Inhibitors of Shiga Toxin (Confirmatory); conditions: Cell-based Shiga toxin protection reporter assay; series mostly up to 38.3 µM; activity, positive = inhibition of toxin: at the top concentration; note: nearly all actives have a fitted effect of over 75% in size; for activity, positive = inhibition of toxin: 0% is about no effect
Potency is the fitted concentration of half-maximal effect.

Structure (SMILES)	activity, positive = inhibition of toxin	Potency
Cc1ccc(-c2nnc(SCC(=O)NC3CCCC3)n2C)cc1	-30.6% (inactive)	
COc1ccccc1C(=O)NNC(=O)c1ccc2ccccc2c1		0.0006 µM (active)
OC1C[N+]2(CCCCC2)C1	-28.4% (inactive)	
N#Cc1cc2c(nc1SCC(=O)Nc1cc(Cl)ccc1Cl)C1CCN2CC1		12.6 µM (active)
CC(=O)c1ccc(-c2cccc([C@H]3[C@@H]4C=CC[C@@H](C)[C@@H]4C(=O)N3Cc3ccccc3)c2)cc1	-17% (inactive)	
COc1ccccc1NC(=O)CSc1nnc(-c2ccco2)n1Cc1ccco1	2.84% (inactive)	
CON(C)S(=O)(=O)c1cccc(C(=O)NC2CCSc3ccccc32)c1 (configuration not stated)	-17.3% (inactive)	
Nc1cc(N)nc(SCC(=O)Nc2ccc(Br)cc2Cl)n1		11.3 µM (active)
Cc1ccc2c(N)[nH]nc2n1	-50.9% (inactive)	
CCOC(=O)C1CCCN(c2nc3ccccc3nc2C(C#N)C(=O)OCC)C1 (configuration not stated)	38.5% (inactive)	
CCOC(=O)Cc1csc(NC(=O)CSc2ncnc3c2cnn3-c2ccc(OC)cc2)n1		5.04 µM (active)
COc1ccc2nc(SCC(=O)Nc3ccc4c(c3)CCC4)[nH]c2c1	41.5% (inactive)	
CCN1CCN(Cc2nnc(-c3ccc(C)cc3)o2)CC1	-16.1% (inactive)	
Cn1nccc1C(=O)Nc1sc2c(c1C#N)CCCC2		20 µM (active)
C=C1C(O)C2OC3(CCC(/C=C/C(C)C4CC(C)=CC5(OC(CC(C)(O)C(=O)O)CCC5O)O4)O3)CCC2OC1C(O)CC(C)C1OC2(CCCCO2)CCC1C (configuration not stated)		20 µM (active)
Cc1nc(N2CCN(C(=O)c3ccco3)CC2)nc2c1C(=O)CCC2		6.34 µM (active)
CCNc1c(NC(=O)c2cccs2)c(=O)oc2ccccc12	24.2% (inactive)	
Oc1ccc(C2C[C@H]3CC[C@@H]2C3)cc1O (some centres not stated)		22.5 µM (active)
O=C(/C=C/Nc1ccc(F)cc1F)c1ccco1		0.225 µM (active)
Cc1cnc(NC(=O)c2ccc(-c3nc4ccccc4s3)o2)s1		17.9 µM (active)
COc1ccc(/C=C/c2nnc(NC(=O)CSc3ccc(Cl)cc3)s2)cc1		11.3 µM (active)
Cc1cc(OCC(=O)NCc2ccccn2)cc(C)c1Br	-1.75% (inactive)	
